Here are results for six molecules from PubChem BioAssay (Tox21).

The nature of assay [1]: Caspase-3/7 induction in HepG2 cells by small molecules, qHTS assay (AID 1346978). Also: nearly all actives have a fitted effect of over 15% in size. A digest of the protocol: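 Caspase-3/7 induction was measured by Caspase-Glo 3/7 luminescence (30 min, room temperature) after a 17 hr compound exposure of wild-type HepG2 cells seeded at 2,000 per well and pre-incubated 5 hr.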
In general terms: qHTS replaces the single test concentration by a dilution series.

Assay [2] in a line: Caspase-3/7 induction in CHO-K1 cells by small molecules, qHTS cell viability counter screen (AID 1346979). Also: nearly all actives have a fitted effect of over 35% in size. Also: potency is read from the fitted curve at half-maximal effect. In a few lines:
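Seeding: 1,500 CHO-K1 cells/well. Rest: 5hr, 37C. Treatment: compounds in DMSO, 16hr. Read: CellTiter-Fluor, 1hr, fluorescence.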

Assay [3] is described as follows: Caspase-3/7 induction in CHO-K1 cells by small molecules, qHTS assay (AID 1346980). Also: nearly all actives have a fitted effect of over 15% in size. In a few lines: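 Luminescent Caspase-Glo 3/7 read (30min, room temperature) quantified apoptosis induction. Cells were wild-type CHO-K1, treated with compound for 17hr at 37 C and 5% CO2.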
A short description of assay [4]: Caspase-3/7 induction in HepG2 cells by small molecules, qHTS cell viability counter screen (AID 1346981). Also: nearly all actives have a fitted effect of over 30% in size. Also: potency is read from the fitted curve at half-maximal effect. In a few lines:
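CellTiter-Fluor fluorescence measured viability in the same wells used for Caspase-Glo 3/7. HepG2 (wild type) at 2,000 cells/well were pre-incubated 5 hr, dosed, and given reagent at 16 hr, with 1 hr further at 37C.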

In assay [5] the target is Nuclear receptor subfamily 1 group I member 2 (Homo sapiens) (UniProt O75469). Kind of assay: Human pregnane X receptor (PXR) small molecule agonists, qHTS assay (AID 1346982). Also: nearly all actives have a fitted effect of over 35% in size. Also: potency is read from the fitted curve at half-maximal effect. In a few lines: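 Agonist mode: luminescence from ONE-Glo after 24 h compound exposure at 37C in HepG2 cells carrying hPXR-responsive CYP3A4 luciferase, plated in charcoal-stripped serum medium 5 h beforehand.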
Chain of Nuclear receptor subfamily 1 group I member 2 (Homo sapiens) (O75469 whole entry, looked up): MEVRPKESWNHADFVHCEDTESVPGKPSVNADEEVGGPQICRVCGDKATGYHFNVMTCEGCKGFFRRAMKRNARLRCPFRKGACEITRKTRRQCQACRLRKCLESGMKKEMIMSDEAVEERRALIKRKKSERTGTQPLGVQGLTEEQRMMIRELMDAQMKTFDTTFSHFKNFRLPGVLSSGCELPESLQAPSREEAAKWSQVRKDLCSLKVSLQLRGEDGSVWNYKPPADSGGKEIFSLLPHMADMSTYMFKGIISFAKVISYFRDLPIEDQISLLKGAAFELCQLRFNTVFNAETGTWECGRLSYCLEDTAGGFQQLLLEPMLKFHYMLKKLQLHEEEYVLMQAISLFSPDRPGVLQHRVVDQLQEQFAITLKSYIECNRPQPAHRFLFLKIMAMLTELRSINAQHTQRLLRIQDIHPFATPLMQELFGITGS

Assay [6] concerns the target Acetylcholinesterase (Homo sapiens) (UniProt P22303). Kind of assay: Acetylcholinesterase (AChE) small molecule antagonists: enzyme-based qHTS assay (AID 1347397; calls by dose curve; also: nearly all actives have a fitted effect of over 55% in size; also: potency is read from the fitted curve at half-maximal effect). The note with it: Potency: AChE enzyme activity inhibition. In a few lines:
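Colorimetric DTNB readout of acetylthiocholine hydrolysis, 10 min at room temperature, after 30 min room-temperature exposure of 50 mU/mL recombinant human enzyme to compound; DMSO vehicle control.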

Assay [7] shares this target. The assay can be described thus: Acetylcholinesterase (AChE) small molecule antagonists: fluorescence cell-based qHTS assay (AID 1347398; calls by dose curve; also: nearly all actives have a fitted effect of over 50% in size; also: potency is read from the fitted curve at half-maximal effect). The note with it: Potency: AChE activity. In a few lines: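 Cellular AChE activity read as thiocholine from acetylthiocholine hydrolysis, detected by Thiolite Green fluorescence at 490/520 nm after 40 min at room temperature. Compounds were pre-incubated 30 min at 37 C on adherent SH-SY5Y cells.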

For assay [8] the target is unchanged. The assay can be described thus: Acetylcholinesterase (AChE) small molecule antagonists: enzyme-based qHTS assay with human liver microsomes (AID 1347399; calls by dose curve; also: nearly all actives have a fitted effect of over 60% in size; also: potency is read from the fitted curve at half-maximal effect). The following applies: Potency: qHTS inhibition. In a few lines:
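Recombinant human AChE (50 mU/mL in the enzyme mix) and human liver microsomes (0.25 mg/mL final) were preincubated with compound and NADPH (0.25 mg/mL final) for 30 min at 37 C. Acetylthiocholine/DTNB was then added; thiocholine was read colorimetrically after 10 min at room temperature.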

The target in assay [9] is Cytochrome P450 2D6 (Homo sapiens) (UniProt P10635). The assay can be described thus: Cytochrome P450 Family 2 Subfamily D Member 6 (CYP2D6) small molecule antagonists: luciferase reporter qHTS assay (AID 1671196). Also: nearly all actives have a fitted effect of over 50% in size. Also: potency is read from the fitted curve at half-maximal effect. In a few lines: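 CYP2D6 activity was followed as luminescence from its luciferin product after a 1 h NADPH-driven reaction at room temperature. Enzyme-substrate mix and compound were pre-incubated for 10 min, and the signal was read 20 min after adding detection reagent.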
Chain of Cytochrome P450 2D6 (Homo sapiens) (P10635 whole entry, looked up): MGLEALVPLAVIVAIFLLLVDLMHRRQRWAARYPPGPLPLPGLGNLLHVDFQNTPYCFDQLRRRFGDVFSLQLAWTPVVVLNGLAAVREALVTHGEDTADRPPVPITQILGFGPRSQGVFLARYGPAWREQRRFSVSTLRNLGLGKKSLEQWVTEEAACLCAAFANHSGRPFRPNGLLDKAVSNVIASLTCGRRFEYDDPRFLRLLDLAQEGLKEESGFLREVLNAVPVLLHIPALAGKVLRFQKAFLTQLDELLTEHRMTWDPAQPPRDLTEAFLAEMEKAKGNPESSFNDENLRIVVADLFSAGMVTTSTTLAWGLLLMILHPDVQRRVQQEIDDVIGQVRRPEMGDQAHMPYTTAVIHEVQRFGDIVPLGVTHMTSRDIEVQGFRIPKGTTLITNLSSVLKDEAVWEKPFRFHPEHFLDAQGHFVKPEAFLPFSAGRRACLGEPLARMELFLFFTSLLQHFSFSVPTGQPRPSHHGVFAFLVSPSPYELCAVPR

Assay [10] has as its target Cytochrome P450 2C19 (Homo sapiens) (UniProt P33261). Kind of assay: Cytochrome P450 Family 2 Subfamily C Member 19 (CYP2C19) small molecule antagonists: luciferase reporter qHTS assay (AID 1671197). Also: nearly all actives have a fitted effect of over 65% in size. Also: potency is read from the fitted curve at half-maximal effect. In a few lines:
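Compounds were tested on CYP2C19 activity via proluciferin conversion to luciferin. The 37C, 1 h reaction followed NADPH addition; detection reagent stopped it.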
In general terms: A reporter such as luciferase makes a cellular process visible.

The target in assay [11] is Cytochrome P450 2C9 (Homo sapiens) (UniProt P11712). Kind of assay: Cytochrome P450 Family 2 Subfamily C Member 9 (CYP2C9) small molecule antagonists: luciferase reporter qHTS assay (AID 1671198). Also: nearly all actives have a fitted effect of over 50% in size. Also: potency is read from the fitted curve at half-maximal effect. In a few lines:
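Enzyme-substrate mix preincubated with compound 10 min at room temperature; reaction started with NADPH regeneration solution, 1 h 37C. Luminescent luciferin product read after 20 min detection reagent.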

Assay [12] addresses Cytochrome P450 1A2 (Homo sapiens) (UniProt P05177). Kind of assay: Cytochrome P450 Family 1 Subfamily A Member 2 (CYP1A2) small molecule antagonists: luciferase reporter qHTS assay (AID 1671199). Also: nearly all actives have a fitted effect of over 50% in size. Also: potency is read from the fitted curve at half-maximal effect. In a few lines:
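Luminescence from luciferin formed by CYP1A2 from a proluciferin substrate, read 20 min after detection reagent. Compound was pre-incubated 10 min with enzyme-substrate, and reaction started with NADPH regeneration solution for 1 h at room temperature; furafylline control.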

The target of assay [13] is Cytochrome P450 3A4 (Homo sapiens) (UniProt P08684). The assay can be described thus: Cytochrome P450 Family 3 Subfamily A Member 4 (CYP3A4) small molecule antagonists: luciferase reporter qHTS assay (AID 1671201). Also: nearly all actives have a fitted effect of over 50% in size. Also: potency is read from the fitted curve at half-maximal effect. In a few lines: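 Enzyme and proluciferin substrate are mixed with test chemicals for 10 min, then NADPH regeneration system drives turnover for 1 h at room temperature. A detection reagent halts the reaction; luminescence after 20 min gives relative activity.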
Chain of Cytochrome P450 3A4 (Homo sapiens) (P08684 whole entry, looked up): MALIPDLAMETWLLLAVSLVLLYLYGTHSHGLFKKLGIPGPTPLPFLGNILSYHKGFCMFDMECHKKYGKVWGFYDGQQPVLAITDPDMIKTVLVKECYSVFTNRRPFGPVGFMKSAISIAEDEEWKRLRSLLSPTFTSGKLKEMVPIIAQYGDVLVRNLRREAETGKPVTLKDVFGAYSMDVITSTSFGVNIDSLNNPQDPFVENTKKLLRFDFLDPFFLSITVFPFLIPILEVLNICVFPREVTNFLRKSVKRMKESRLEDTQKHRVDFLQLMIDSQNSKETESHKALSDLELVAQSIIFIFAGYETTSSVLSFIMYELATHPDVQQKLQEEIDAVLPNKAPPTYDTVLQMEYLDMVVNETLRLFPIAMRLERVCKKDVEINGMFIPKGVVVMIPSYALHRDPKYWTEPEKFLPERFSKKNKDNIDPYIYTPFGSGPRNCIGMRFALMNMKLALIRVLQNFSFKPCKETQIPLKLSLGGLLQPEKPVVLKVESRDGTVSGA

Assay [14] deals with Acetylcholinesterase (Homo sapiens) (UniProt P22303). Kind of assay: Acetylcholinesterase (AChE) small molecule antagonists: colormetric cell-based qHTS assay (AID 1347395; calls by dose curve; also: nearly all actives have a fitted effect of over 30% in size; also: potency is read from the fitted curve at half-maximal effect). In a few lines:
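Quantitative HTS in attached SH-SY5Y cells: 30 min compound exposure, then 90 min with acetylthiocholine and DTNB at 37 C; colour from thiocholine reports AChE activity.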

Assay [15] addresses Voltage-gated inwardly rectifying potassium channel KCNH2 (Homo sapiens) (UniProt Q12809). The assay can be described thus: Human Ether-a-go-go-Related Gene (hERG) channel small molecule antagonists: fluorescence cell-based qHTS assay (AID 1671200). Also: nearly all actives have a fitted effect of over 50% in size. Also: potency is read from the fitted curve at half-maximal effect. A digest of the protocol: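 First, 1000 cells per well are seeded and cultured overnight at 37 C. Next, FluxOR II dye is loaded for 1 h at room temperature, protected from light. After 10 more minutes, stimulus is added and fluorescence is read.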

In assay [16] the target is Nuclear receptor subfamily 1 group I member 2 (Rattus norvegicus) (UniProt Q9R1A7). Kind of assay: Rat pregnane X receptor (rPXR) activation by small molecules, qHTS assay (AID 1346983). Also: nearly all actives have a fitted effect of over 20% in size. The following applies: rPXR luciferase reporter cells, One-Glo luminescence, 24 h; stronger effect = higher value. A digest of the protocol: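 Luminescent readout (One-Glo luciferase, 30 min room temperature) followed 24 hr compound treatment at 37 C of rPXR cells plated 2,000 per well and preincubated 5hr; qHTS format with compounds delivered in DMSO.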

Assay [17] addresses Nuclear receptor subfamily 1 group I member 2 (Homo sapiens) (UniProt O75469). The assay can be described thus: CYP3A4 induction through human pregnane X receptor (PXR) by small molecules, qHTS assay (AID 1346984). Also: nearly all actives have a fitted effect of over 40% in size. In a few lines:
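Read-out is luminescence after One-Glo addition, following a 3 hr, 37C incubation with Luciferin-IPA CYP3A4 substrate (3uM final). Before that, compounds were on DPX-2 cells (HepG2 co-transfected with PXR element plus CYP3A4-promoter luciferase) for 24 hr at 37C.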

For assay [18] the target is unchanged. Kind of assay: Human pregnane X receptor (PXR) activation by small molecules, qHTS assay (AID 1346985). Also: nearly all actives have a fitted effect of over 40% in size. A digest of the protocol: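 DPX-2 cells (HepG2 co-transfected with a PXR response element and a CYP3A4-promoter luciferase construct) were seeded at 2,000 per well, rested 5 hr at 37C, then exposed to DMSO-dissolved compounds for 24 hr. Activation was read as luciferase luminescence.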

Values joined by “and” are separate entries in the source; they are usually repeats but may differ in a detail not shown here. Equal values may be shown once. Records with an inconclusive call do not appear. The source holds several records for some structures; these can differ, active in one and inactive in another. Active and inactive are the calls of the source. Unless noted, calls follow the shape of the dose curve; as a rule, active = well fitted curve in the direction sought with a large enough effect in the repeat runs; inconclusive = weak or mixed curves; inactive = no such curve, though single readings can be large; an effect the other way counts as inactive or inconclusive.
% is scaled to controls: 0 for no effect and ±100 for the full control effect.

Chain of Acetylcholinesterase (Homo sapiens) (P22303 whole entry, looked up): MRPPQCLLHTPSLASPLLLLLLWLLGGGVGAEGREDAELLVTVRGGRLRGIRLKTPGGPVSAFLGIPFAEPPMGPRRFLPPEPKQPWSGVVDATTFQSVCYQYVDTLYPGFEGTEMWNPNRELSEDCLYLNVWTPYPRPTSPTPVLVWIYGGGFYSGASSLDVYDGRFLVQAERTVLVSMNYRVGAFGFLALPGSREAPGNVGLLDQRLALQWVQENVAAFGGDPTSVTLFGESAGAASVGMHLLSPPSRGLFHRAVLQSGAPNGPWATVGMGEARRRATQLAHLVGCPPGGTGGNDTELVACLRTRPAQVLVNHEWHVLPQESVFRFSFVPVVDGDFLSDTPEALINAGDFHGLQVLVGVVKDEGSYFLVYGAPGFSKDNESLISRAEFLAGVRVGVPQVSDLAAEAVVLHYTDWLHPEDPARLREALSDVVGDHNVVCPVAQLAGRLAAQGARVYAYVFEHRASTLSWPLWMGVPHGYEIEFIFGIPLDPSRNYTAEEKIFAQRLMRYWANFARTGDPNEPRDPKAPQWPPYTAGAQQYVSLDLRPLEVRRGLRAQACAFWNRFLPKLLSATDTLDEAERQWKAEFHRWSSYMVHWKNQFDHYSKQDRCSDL
Chain of Cytochrome P450 1A2 (Homo sapiens) (P05177 whole entry, looked up): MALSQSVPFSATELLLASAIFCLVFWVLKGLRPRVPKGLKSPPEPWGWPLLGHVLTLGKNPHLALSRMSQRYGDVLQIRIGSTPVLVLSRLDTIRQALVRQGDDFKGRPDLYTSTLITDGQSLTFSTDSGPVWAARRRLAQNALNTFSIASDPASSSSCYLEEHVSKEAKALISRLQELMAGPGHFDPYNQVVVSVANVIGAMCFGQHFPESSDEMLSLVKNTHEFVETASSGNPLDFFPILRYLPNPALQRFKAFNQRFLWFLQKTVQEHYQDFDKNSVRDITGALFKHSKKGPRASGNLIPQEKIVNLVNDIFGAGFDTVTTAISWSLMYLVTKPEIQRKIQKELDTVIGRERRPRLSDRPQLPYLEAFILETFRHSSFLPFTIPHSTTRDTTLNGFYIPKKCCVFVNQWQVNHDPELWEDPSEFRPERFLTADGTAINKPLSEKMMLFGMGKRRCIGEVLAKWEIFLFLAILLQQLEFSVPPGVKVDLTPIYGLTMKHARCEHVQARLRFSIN
Chain of Cytochrome P450 2C9 (Homo sapiens) (P11712 whole entry, looked up): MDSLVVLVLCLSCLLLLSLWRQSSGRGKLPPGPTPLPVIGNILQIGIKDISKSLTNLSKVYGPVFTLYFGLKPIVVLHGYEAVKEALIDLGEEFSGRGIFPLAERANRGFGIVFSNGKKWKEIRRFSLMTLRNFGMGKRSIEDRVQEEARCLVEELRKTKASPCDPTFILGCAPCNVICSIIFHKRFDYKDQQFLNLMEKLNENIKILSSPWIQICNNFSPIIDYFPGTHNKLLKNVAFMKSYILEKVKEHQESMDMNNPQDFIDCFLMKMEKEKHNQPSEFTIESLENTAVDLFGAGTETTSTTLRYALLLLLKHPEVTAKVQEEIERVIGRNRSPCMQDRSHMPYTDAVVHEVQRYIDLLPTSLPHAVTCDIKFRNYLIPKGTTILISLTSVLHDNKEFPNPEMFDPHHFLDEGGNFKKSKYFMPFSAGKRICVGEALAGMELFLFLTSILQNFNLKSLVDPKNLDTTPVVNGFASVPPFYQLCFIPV
Chain of Cytochrome P450 2C19 (Homo sapiens) (P33261 whole entry, looked up): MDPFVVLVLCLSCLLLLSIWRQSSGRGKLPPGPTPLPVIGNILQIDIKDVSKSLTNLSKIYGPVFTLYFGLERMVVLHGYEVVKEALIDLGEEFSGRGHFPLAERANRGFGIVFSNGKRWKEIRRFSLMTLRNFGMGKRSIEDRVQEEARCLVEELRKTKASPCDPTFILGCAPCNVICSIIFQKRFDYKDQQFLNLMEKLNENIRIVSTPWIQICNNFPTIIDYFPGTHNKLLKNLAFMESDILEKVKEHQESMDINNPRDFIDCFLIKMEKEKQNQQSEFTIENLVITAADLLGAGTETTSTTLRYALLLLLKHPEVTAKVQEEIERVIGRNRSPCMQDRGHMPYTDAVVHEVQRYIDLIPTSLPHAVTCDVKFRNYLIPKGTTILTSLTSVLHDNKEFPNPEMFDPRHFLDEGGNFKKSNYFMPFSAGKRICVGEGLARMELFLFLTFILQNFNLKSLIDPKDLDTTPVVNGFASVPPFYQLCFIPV
Chain of Voltage-gated inwardly rectifying potassium channel KCNH2 (Homo sapiens) (Q12809 whole entry, looked up): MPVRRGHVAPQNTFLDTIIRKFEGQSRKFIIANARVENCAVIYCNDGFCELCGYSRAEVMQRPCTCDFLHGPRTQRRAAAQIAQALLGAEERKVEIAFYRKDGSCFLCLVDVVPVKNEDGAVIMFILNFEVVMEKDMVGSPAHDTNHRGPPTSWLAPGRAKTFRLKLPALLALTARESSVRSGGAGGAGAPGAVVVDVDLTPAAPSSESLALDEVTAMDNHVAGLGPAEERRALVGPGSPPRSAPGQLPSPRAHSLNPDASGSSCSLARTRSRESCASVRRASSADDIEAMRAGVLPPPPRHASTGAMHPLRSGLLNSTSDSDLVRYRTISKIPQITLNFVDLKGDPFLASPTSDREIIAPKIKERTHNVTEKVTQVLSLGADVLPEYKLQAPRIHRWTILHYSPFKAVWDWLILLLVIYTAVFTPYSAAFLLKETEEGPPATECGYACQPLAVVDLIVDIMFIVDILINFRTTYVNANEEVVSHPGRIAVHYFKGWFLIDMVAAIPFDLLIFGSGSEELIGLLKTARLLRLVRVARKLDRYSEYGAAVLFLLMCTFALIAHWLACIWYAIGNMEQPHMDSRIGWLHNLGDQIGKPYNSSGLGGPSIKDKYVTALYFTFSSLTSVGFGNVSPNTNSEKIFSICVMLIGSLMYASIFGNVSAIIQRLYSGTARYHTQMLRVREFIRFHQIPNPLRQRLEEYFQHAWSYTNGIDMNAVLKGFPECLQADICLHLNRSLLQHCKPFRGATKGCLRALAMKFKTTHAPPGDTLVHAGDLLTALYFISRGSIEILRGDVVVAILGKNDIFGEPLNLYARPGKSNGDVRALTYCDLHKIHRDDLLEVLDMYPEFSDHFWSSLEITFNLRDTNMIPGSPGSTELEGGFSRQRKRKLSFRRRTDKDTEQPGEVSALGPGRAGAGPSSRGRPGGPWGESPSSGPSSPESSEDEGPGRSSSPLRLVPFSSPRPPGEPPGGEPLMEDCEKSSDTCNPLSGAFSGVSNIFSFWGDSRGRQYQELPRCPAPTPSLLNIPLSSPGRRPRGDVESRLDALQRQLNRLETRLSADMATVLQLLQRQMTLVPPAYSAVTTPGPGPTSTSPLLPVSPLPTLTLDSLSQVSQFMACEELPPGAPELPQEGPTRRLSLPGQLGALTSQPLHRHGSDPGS

Take `CCN(CC)C(=O)SCc1ccc(Cl)cc1`: the Potency entry in [1], in assay [2], in assay [3], in assay [4], in assay [6] and in [7] was “inactive” throughout. Further, the Potency entry in assay [8], in assay [9] and in assay [13] was “inactive” in each case. The Potency in assay [5] is 56.1 µM (active); in assay [10], 581 nM (active) and 564 nM (active); in assay [11] it was 32.7 µM (active) and 25.2 µM (active); in [12], 13 µM (active) and 15.9 µM (active).
Regarding `O=P(Oc1ccccc1)(Oc1ccccc1)Oc1ccccc1`, the Potency entry in assay [1], in [3], in assay [4] and in assay [9] was “inactive” each time. Besides, the Potency in assay [2] is 68.2 µM (active); in assay [5] it was 30.5 µM (active) and 27.3 µM (active); in [14], 19.9 µM (active) and 20 µM (active); in assay [6] it was 7.06 µM (active) and 11.2 µM (active); in assay [7], 2.51 µM (active) and 3.56 µM (active); in [8] it was 35.4 µM (active) and 71 µM (active). Moreover, the Potency was 2.81 µM (active) and 5.64 µM (active) in assay [10]; 6.3 µM (active) and 6.33 µM (active) in assay [11]; 9.98 µM (active) and 11.2 µM (active) in assay [12]; 21.8 µM (active) and 38.9 µM (active) in [15].
`Nc1ccc(-c2ccc(N)c(N)c2)cc1N`: the Potency result in assay [1], in [3] and in [15] was “inactive” in each case. Also, the Potency in assay [2] is 68.4 µM (active) and 61.1 µM (active); in assay [4], 48.4 µM (active); in assay [5] it was 24.3 µM (active); in assay [9], 28.2 µM (active); in assay [10] it was 19.9 µM (active) and 3.56 µM (active); in assay [11], 17.8 µM (active) and 2.83 µM (active). For the same molecule, the Potency was 35.5 µM (active) in assay [12]; 5.01 µM (active) and 2.83 µM (active) in [13].
For the molecule `CN(C)C(=O)Nc1ccc(Cl)cc1`, the Potency entry in assay [1], in assay [2], in assay [3], in assay [4], in assay [5] and in assay [14] was “inactive” throughout. Moreover, the Potency result in assay [6], in [7], in [8], in [11], in assay [15] and in assay [13] was “inactive” each time. In addition, the Potency is 9.86 µM (active) in assay [9]; 7.83 µM (active) in assay [10]; 3.93 µM (active) and 3.99 µM (active) in assay [12].
As for `C#C[C@]1(O)CC[C@H]2[C@@H]3CCC4=CC(=O)CC[C@]4(C)[C@H]3CC[C@@]21C`, the Potency result in [1], in assay [2], in assay [3], in assay [4], in [14] and in assay [6] was “inactive” in each case. Further, the Potency result in assay [7], in assay [8] and in assay [9] was “inactive” throughout. In [16], the max activation was 11.6% (inactive). In addition, the Potency in assay [10] is 6.33 µM (active) and 1.38 µM (active).
As for `NCc1cccnc1`, the Potency result in assay [1], in assay [2], in [3], in [4], in assay [5] and in [6] was “inactive” throughout. Also, the Potency result in assay [7], in [8], in assay [9], in assay [11], in [12] and in assay [15] was “inactive” in each case. Besides, the max activation in [16] was -2.22% (inactive). The molecule was called inactive in assay [17] and in assay [18]. Further, in assay [10], the Potency is 28.3 µM (active) and inactive.
